Laboratory results as given in the supplement of paper PMC3334620.
In all, about 33,000 sequences were measured (“E-score (-0.5 to 0.5)”: median about -8e-05, highest 2% from about 0.23 on). Only a selection was taken, and the highest values are over-represented in it overall.

Each sequence was assayed against T1, Nrg2 (UniProt P38082) (assay: PBM E-score (8-mer binding enrichment) (E-score (-0.5 to 0.5)); higher = stronger / more preferred TF binding). Settings: protein concentration: 100 nM; construct: GST-full length.
T1 sequence: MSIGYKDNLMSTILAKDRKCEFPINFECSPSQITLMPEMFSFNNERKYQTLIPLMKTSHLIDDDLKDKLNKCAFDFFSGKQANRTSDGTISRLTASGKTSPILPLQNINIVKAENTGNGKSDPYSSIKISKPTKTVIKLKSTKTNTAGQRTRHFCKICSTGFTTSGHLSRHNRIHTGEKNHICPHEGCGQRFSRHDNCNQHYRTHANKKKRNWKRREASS
How it was run: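 Universal all-10-mer Agilent arrays, fresh or stripped once, were converted to double-stranded form by primer extension. GST-tagged yeast transcription factors from PURExpress in vitro transcription/translation, full-length or DNA-binding domain only, were applied at about 100-200 nM and detected with fluorescent anti-GST. After masliner normalisation, the Universal PBM Analysis Suite scored each ungapped eight-base word together with its reverse complement by E-score.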

Row | Sequence | PBM E-score
1 | ATGATGAA | 0.31
2 | ACACTACA | 0.108
3 | GGGTCCAA | 0.322
4 | AATCGCCA | 0.0545
5 | GAATAATC | 0.185
6 | AGTTTGAA | 0.23
7 | GAGGGATA | -0.145
8 | CACTGAGG | -0.124
9 | ATTTCCCA | 0.153
10 | CAGGCCAC | -0.141
11 | CACCTCTC | -0.0403
12 | AAATTGGT | 0.268
13 | GTCCATGA | -0.237
14 | AATCGCGG | 0.162
15 | ATTTAGTA | 0.274
16 | AATACTAG | 0.241
17 | AGGGACAC | 0.204
18 | CATGGTCC | 0.0356
19 | GCCGCATA | 0.231
20 | GGGTCTCA | 0.0513
21 | CGCAGTGA | -0.0744
22 | AGGGCCCT | 0.432
23 | ATTAGTTA | 0.268
24 | GCCCCCTA | -0.212
25 | CTTGTTAA | 0.0818
26 | GCAAACGA | 0.0657

Row | Sequence | PBM E-score
27 | GCTCATTA | -0.058
28 | CCATATCA | 0.00491
29 | ATACTGAC | 0.146
30 | AGTCTTGA | -0.0377
31 | ATATTAAA | 0.29
32 | CGTGAATA | 0.17
33 | ATTAACTA | 0.136
34 | AGGGGGCC | -0.189
35 | ACCTGGAA | 0.203
36 | CTGCGCGC | 0.306
37 | AAAAATTG | -0.095
38 | AAGGAAAG | -0.137
39 | CCCATGGA | -0.00741
40 | ACGAGGAC | -0.0285
41 | GCCGGAAA | 0.104
42 | AGGGCCCC | 0.0359
43 | GCTAACAA | -0.0183
44 | GCCCTGTA | 0.208
45 | GTCAAAAC | 0.0485
46 | ATGTGAGG | -0.0251
47 | AGGGCCCA | 0.359
48 | CAACACTA | 0.147
49 | ACATAATA | 0.295
50 | CTGTGCTC | 0.0672
51 | ATGGCCTA | 0.00552
52 | CGCACGAG | -0.0371

Row | Sequence | PBM E-score
53 | AAACTAGA | -0.0323
54 | ATCGCGAA | 0.268
55 | CATGCTAG | -0.00401
56 | CACGGATA | 0.235
57 | CAGGTTAA | -0.0788
58 | ACACAGGG | 0.238
59 | GCATTAAA | 0.136
60 | GAGATATC | 0.282
61 | TAGAACAA | -0.00331
62 | CCAATAAA | 0.079
63 | GGCGCCAA | 0.133
64 | ATTGCGAG | 0.0375
65 | ATCCTGAG | 0.0135
66 | TAAGAACA | 0.26
67 | CCCTGGAA | 0.0405
68 | GGGCGCCC | 0.282
69 | TTCGCGAA | 0.22
70 | AATGCTGC | 0.0363
71 | GAAAGAAA | 0.281
72 | CACCGCAA | 0.233
73 | CGTGAAGA | -0.0995
74 | AAATGAAC | 0.0486
75 | ACCAGAAC | 0.238
76 | GACCGGAC | -0.168
77 | GTCCGCGA | -0.0693
78 | CCAAAGCA | 0.119

Row | Sequence | PBM E-score
79 | ACCCTGTA | 0.347
80 | ACTGTATC | -0.0153
81 | CAGGCGCA | -0.114
82 | CCCTGCAG | 0.26
83 | CCAGGGTC | 0.392
84 | GAACCCCA | 0.26
85 | CGGCGCCA | 0.0132
86 | ATATTAAC | 0.176
87 | CCCTGTAC | 0.208
88 | AAGAGAAA | 0.0319
89 | CCCCCTGA | -0.00244
90 | CCGCGCGA | 0.202
91 | GAATTTGC | 0.172
92 | GCCTGACC | -0.0177
93 | ATATATTA | 0.245
94 | ATTGTGCG | -0.0707
95 | ATCCCCTA | 0.0411
96 | AATATCGG | 0.137
97 | CTCGGCCA | 0.104
98 | CGCGCGGA | 0.227
99 | AGTCTTTC | -0.0294
100 | CACGTCCA | -0.177
101 | CCCAATAG | 0.00098
102 | GCTCCCAA | -0.0754
103 | ACGTTTCC | -0.16
104 | TGTCCGAA | 0.143

Row | Sequence | PBM E-score
105 | AACTCGGA | 0.13
106 | TCTCTAAA | -0.134
107 | ACTCGGAC | 0.0898
108 | GCGTCGTA | 0.0775
109 | TACCCTAA | 0.107
110 | AATAGTTA | 0.0707
111 | AAACTCTG | 0.102
112 | ATCGATTA | 0.0753
113 | AACCTGAT | 0.0634
114 | AACCCTGC | 0.134
115 | ACCCTGTC | 0.201
116 | CGAGATTC | 0.143
117 | CCCCTTGA | 0.2
118 | ATGGGGTA | 0.127
119 | ACCAACTC | -0.0268
120 | GGCGACCA | -0.146
121 | CACGCCTA | -0.227
122 | GCGCGGGA | 0.0263
123 | CGTGCCAA | -0.033
124 | CTGCGCTC | -0.146
125 | AGACCCTG | 0.431
126 | GAATATTC | 0.24
127 | TAGGGATA | 0.134
128 | CAGGGCCC | 0.42
129 | GGGCCCAC | 0.203
130 | CCCCAGAA | -0.0495

Row | Sequence | PBM E-score
131 | CGCCCCCA | -0.194
132 | ACGAATTA | 0.1
133 | ATTCGGGC | -0.044
134 | AAAAGTAG | 0.0358
135 | ATGCGCAC | 0.142
136 | AGCTTACA | 0.128
137 | AATCATTA | 0.0429
138 | ACCAGGGA | 0.122
139 | ACTCTAGA | -0.0152
140 | GGCGCTAA | -0.0159
141 | ATGCGCAA | 0.182
142 | CTGGTGCC | -0.212
143 | GTATTATA | 0.254
144 | AAACAAAT | 0.235
145 | CAGCACGA | 0.0405
146 | AAGCCACC | -0.198
147 | CTAAATGA | 0.0289
148 | CTTTCGCA | -0.0222
149 | ACTACAGA | 0.131
150 | CTAAATTA | 0.127
151 | CAAACTCC | 0.0622
152 | GCGCGCAC | 0.165
153 | ATAAACCA | -0.0416
154 | CGAAAACA | 0.0723
155 | TCCTAAAA | -0.251
156 | ACTCATTA | 0.268

Row | Sequence | PBM E-score
157 | CATATTAA | 0.129
158 | AGACATTC | -0.0988
159 | AAGGTCCG | -0.0532
160 | AACATAAG | 0.246
161 | CATTTATC | 0.0481
162 | CACCTCCC | -0.294
163 | TAGCAACA | 0.135
164 | CGCTCGGC | 0.0597
165 | ACAATACC | 0.291
166 | CACCAAGA | 0.00109
167 | AAGATCTT | -0.0257
168 | GACTCACA | 0.0103
169 | CCAACCCA | -0.242
170 | CTATCTAC | 0.00786
171 | ACAATACT | 0.241
172 | GGTTGCAA | 0.111
173 | CTCTAGCC | -0.283
174 | ACATGCTC | 0.00619
175 | CCGCCTGA | -0.0981
176 | AGCTACTA | 0.0519
